Laboratory results from PubChem BioAssay.
Active and inactive are the calls of the source.

Tests used:
[1] = binders of probe aFSTL3 on microarray, primary screen, stem cell growth factor project, biochemical, small-molecule microarray, fluorescence 635/667 (AID 1064); conditions: higher = more signal;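 further: measures binding of the biotinylated anti-FSTL3 antibody to printed compounds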
[2] = binders from COS7 lysate, DM2A8 probe, primary screen, torsin A project, cell lysate, small-molecule microarray, fluorescence 635/667 (AID 1065); conditions: higher = more signal, COS7 lysate expressing mutant human TOR1A
[3] = binders of probe aFGF2 on microarray, primary screen, stem cell growth factor project, biochemical, small-molecule microarray, fluorescence 635/667 (AID 1067); conditions: higher = more signal;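 further: measures binding of biotinylated aFGF2 protein to printed compounds on slides; z-score merges feature fluorescence and signal-to-noise across triplicate slides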
[4] = binders of probe aFGF10 on microarray, primary screen, stem cell growth factor project, biochemical, small-molecule microarray, fluorescence 635/667 (AID 1071); conditions: higher = more signal;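 further: score merges 667 nm spot intensity and signal to noise from triplicate slides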
[5] = target: Neurogenic locus notch homolog protein 2 (Homo sapiens) (UniProt Q04721); test: Notch2 binders on small-molecule microarrays, primary screen, biochemical, small-molecule microarray, 635 nm fluorescence, stem cell growth factors (AID 1073); conditions: Notch2 binding, higher = more signal
Chain of Neurogenic locus notch homolog protein 2 (Homo sapiens) (Q04721 whole entry, looked up, canonical isoform): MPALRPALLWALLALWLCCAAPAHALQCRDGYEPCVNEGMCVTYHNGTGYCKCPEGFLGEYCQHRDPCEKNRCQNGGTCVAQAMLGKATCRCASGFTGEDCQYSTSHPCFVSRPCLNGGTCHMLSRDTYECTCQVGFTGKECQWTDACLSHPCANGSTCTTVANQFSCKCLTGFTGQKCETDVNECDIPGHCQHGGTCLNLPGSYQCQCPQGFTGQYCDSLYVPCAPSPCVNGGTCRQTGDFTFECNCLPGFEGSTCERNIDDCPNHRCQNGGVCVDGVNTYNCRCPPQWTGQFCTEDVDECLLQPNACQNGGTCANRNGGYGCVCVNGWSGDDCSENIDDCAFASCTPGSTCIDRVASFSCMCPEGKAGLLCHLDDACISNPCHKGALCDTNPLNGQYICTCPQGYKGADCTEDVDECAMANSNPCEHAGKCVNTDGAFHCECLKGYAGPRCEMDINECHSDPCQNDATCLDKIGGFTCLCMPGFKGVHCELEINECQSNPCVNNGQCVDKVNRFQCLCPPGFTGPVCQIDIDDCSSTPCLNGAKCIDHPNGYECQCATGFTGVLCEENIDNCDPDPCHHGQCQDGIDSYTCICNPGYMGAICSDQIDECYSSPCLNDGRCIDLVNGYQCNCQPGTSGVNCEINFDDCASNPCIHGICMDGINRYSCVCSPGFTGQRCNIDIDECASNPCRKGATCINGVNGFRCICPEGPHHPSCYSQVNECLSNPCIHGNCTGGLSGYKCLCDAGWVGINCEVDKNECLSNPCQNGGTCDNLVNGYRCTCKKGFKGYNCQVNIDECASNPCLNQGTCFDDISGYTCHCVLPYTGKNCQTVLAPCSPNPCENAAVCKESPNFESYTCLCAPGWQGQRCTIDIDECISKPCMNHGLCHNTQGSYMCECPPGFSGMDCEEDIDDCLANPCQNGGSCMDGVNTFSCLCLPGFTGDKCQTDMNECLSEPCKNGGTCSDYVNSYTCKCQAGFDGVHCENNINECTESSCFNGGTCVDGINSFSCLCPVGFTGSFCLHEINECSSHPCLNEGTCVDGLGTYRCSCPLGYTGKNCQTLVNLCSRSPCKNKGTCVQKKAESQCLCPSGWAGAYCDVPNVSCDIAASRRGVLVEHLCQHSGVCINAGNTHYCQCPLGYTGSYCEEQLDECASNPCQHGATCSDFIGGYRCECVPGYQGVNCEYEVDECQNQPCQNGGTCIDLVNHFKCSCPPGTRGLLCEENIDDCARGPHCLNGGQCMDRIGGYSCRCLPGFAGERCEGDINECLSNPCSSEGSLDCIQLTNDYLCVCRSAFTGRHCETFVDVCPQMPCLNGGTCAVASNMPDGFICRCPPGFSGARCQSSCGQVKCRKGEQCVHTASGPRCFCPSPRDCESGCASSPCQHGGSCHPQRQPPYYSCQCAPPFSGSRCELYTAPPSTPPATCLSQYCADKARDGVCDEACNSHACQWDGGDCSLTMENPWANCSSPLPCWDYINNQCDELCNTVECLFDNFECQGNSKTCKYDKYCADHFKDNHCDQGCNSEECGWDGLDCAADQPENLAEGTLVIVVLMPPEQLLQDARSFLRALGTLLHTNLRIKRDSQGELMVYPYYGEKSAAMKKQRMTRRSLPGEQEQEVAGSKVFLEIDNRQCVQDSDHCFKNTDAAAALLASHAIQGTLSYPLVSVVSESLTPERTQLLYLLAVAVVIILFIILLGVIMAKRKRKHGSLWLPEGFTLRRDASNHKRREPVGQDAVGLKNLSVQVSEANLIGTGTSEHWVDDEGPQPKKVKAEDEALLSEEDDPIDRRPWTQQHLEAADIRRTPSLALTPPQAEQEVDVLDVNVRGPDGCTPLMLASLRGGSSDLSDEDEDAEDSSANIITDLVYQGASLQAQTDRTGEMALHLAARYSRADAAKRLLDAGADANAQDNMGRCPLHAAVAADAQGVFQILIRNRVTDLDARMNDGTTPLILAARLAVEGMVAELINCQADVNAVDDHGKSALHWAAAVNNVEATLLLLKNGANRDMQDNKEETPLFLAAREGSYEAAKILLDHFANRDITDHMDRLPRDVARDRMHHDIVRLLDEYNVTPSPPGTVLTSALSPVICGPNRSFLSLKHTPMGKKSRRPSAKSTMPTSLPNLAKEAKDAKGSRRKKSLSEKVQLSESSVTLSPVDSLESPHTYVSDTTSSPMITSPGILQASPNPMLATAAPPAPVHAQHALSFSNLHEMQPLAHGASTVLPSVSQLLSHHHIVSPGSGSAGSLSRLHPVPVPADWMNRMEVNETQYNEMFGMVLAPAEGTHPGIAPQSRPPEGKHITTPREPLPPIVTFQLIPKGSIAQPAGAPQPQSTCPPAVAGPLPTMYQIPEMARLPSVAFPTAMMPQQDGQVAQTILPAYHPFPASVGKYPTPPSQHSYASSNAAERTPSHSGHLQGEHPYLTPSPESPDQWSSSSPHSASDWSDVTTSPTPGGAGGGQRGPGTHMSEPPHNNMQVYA

[6] = target: Pro-neuregulin-1, membrane-bound isoform (Homo sapiens) (UniProt Q02297); test: NRG1 binders on small-molecule microarrays, primary screen, psychiatric disease protein project, biochemical, small-molecule microarray, fluorescence 635/667 (AID 1075); conditions: NRG1 binding, 635 nm fluorescence, higher = more signal;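 further: score combines 667 nm spot fluorescence with signal to noise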
[7] = test system: Neuregulin-1 EGF-like domain; test: binders of neuregulin-1 EGF-like domain, primary screen, biochemical, small-molecule microarray, 635 nm fluorescence (AID 1081); conditions: small-molecule microarray binding, higher = more signal;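 further: binding of the protein to compounds printed on small-molecule microarray slides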
[8] = FRG1 promoter luciferase signal modulators, primary screen, FRG1 inhibition for FSHD, cell-based, C2C12 myotubes, firefly/Renilla luciferase, luminescence (AID 1084); conditions: higher = more signal, called active from +8 up or from −8 down
[9] = binders of probe aFST on microarray, primary screen, stem cell growth factor project, biochemical, small-molecule microarray, fluorescence 635/667 (AID 1086); conditions: higher = more signal;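 further: score merges 667 nm fluorescence with signal-to-noise of each printed compound spot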
[10] = binders of probe aHhip on microarray, primary screen, stem cell growth factor project, biochemical, small-molecule microarray, fluorescence 635/667 (AID 1087); conditions: higher = more signal;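 further: score merges spot fluorescence at 667nm with spot signal to noise ratio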
[11] = test system: PRMT1 (protein arginine N-methyltransferase 1); test: PRMT1 binders on small-molecule microarrays, primary screen, biochemical, small-molecule microarray, 635 nm fluorescence (AID 1088); conditions: small-molecule microarray binding, higher = more signal;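 further: binding of Prmt1 protein to compounds spotted on small-molecule microarray slides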
[12] = yeast growth modulation, basal conditions, primary screen, YJM789 clinical isolate, OD600, 24 h (AID 1089);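 further: growth of clinical yeast isolate S. cerevisiae YJM 789 seeded 1000 cells per well; test concentration not given here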; conditions: S. cerevisiae YJM789 growth, higher = more signal, called active from +8 up or from −8 down
[13] = fission yeast growth modulation, primary screen, strain 972, OD600, 24 h, no modulator (AID 1090);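 further: basal condition with compound alone and no growth modifier present; test concentration not given here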; conditions: S. pombe 972 growth, higher = more signal, called active from +8 up or from −8 down
[14] = S. cerevisiae growth modulation with rapamycin, primary screen, strain BY4716, OD600, 96 h (AID 1091); conditions: higher = more signal, called active from +8 up or from −8 down; further: test concentration not given here
[15] = target: Torsin-1A-interacting protein 2 (Homo sapiens) (UniProt Q8NFQ8); test: LULL1 binders on small-molecule microarray, primary screen, cell lysate, human LULL1 lysate, 635/667 nm fluorescence (AID 1092); conditions: hLULL1 lysate binding, 635 nm fluorescence, higher = more signal;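 further: probe is lysate of COS7 cells overexpressing human LULL1; score merges per-feature 667 nm fluorescence with signal-to-noise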
[16] = E. coli growth modulation, two-sided OD650, primary screen, E. coli filamentation project, strain DRC41, 24 h (AID 1093); conditions: OD650, 24 h, higher = more signal, called active from +8 up or from −8 down;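 further: MC1000 strain lacking acrAB efflux and sulA so SOS filamentation is blocked; test concentration not given here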
[17] = small-molecule microarray binders of probe aLefty2, primary screen, biochemical, biotinylated probe, 635/667 nm fluorescence (AID 1094); conditions: higher = more signal;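 further: score merges spot fluorescence near 667 nm with spot signal-to-noise ratio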
[18] = test system: Noggin (protein binding on small-molecule microarray); test: Noggin binders on small-molecule microarray, primary screen, biochemical, 635/667 nm fluorescence (AID 1095); conditions: 635 nm fluorescence, higher = more signal;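 further: score merges 667 nm feature fluorescence with signal to noise over triplicate slides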
[19] = target: Neurogenic locus notch homolog protein 3 (Homo sapiens) (UniProt Q9UM47); test: NOTCH3 binders on small-molecule microarray, primary screen, biochemical, 635/667 nm fluorescence (AID 1096); conditions: NOTCH3 binding, 635 nm fluorescence, higher = more signal
Chain of Neurogenic locus notch homolog protein 3 (Homo sapiens) (Q9UM47 whole entry, looked up): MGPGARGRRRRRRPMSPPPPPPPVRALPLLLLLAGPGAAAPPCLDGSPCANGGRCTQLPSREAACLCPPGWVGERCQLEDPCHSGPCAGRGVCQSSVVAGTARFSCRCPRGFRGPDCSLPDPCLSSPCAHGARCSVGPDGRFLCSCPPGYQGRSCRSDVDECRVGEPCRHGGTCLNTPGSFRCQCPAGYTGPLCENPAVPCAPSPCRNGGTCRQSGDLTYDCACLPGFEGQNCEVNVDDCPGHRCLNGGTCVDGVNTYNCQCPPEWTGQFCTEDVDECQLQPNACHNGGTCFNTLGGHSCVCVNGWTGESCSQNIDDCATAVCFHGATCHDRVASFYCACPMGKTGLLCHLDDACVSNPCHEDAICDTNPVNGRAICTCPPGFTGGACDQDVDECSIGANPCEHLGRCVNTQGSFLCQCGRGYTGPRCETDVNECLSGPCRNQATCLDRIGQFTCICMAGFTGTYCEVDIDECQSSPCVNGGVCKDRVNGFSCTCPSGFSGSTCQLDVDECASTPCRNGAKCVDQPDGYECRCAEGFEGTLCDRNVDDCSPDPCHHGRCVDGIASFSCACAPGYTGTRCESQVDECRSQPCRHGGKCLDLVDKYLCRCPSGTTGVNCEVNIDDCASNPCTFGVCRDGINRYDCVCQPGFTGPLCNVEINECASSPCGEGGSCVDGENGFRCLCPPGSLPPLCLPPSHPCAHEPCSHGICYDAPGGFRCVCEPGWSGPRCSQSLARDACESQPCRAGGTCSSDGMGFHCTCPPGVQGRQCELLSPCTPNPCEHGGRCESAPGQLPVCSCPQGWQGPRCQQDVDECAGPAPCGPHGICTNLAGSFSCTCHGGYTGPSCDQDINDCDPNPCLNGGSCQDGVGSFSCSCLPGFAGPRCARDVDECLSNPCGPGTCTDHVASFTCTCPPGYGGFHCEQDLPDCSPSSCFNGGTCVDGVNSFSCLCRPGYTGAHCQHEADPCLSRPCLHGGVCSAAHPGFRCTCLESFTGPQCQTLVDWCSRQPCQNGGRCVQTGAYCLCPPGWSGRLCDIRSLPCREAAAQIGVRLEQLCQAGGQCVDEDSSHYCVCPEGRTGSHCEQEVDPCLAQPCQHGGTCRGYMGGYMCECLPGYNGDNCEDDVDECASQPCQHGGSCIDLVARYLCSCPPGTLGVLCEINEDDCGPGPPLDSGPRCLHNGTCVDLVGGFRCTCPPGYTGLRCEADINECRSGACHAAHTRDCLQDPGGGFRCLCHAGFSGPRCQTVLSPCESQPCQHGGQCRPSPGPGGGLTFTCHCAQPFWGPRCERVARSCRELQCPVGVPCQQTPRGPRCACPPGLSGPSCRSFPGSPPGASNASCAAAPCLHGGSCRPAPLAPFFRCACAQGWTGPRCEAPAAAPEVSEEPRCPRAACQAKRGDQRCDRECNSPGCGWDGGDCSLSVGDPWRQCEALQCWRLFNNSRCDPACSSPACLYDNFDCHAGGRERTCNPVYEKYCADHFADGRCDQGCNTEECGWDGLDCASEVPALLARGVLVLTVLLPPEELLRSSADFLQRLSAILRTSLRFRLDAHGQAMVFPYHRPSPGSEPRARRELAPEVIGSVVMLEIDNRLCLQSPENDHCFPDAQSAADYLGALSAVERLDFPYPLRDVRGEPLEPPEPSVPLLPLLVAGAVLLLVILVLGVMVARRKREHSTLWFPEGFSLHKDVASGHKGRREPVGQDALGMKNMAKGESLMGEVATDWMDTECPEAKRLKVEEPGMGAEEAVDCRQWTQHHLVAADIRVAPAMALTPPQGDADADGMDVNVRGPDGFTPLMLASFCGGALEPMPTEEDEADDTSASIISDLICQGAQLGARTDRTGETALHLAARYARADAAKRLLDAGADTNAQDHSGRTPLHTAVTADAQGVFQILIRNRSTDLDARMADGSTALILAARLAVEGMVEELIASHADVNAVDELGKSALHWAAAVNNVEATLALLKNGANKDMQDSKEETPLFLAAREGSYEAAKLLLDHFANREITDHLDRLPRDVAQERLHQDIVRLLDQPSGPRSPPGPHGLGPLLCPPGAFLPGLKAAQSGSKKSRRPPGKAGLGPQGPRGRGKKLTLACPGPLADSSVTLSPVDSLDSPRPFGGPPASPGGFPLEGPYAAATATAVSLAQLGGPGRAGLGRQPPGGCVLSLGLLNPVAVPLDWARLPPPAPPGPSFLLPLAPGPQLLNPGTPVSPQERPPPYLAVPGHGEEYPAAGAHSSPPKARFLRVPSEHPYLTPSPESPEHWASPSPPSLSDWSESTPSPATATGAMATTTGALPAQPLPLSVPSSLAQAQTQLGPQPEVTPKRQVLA

[20] = small-molecule microarray binders of probe aEGFR, primary screen, biochemical, biotinylated probe, 635/667 nm fluorescence (AID 1097); conditions: higher = more signal;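 further: probe is a biotinylated anti-EGFR antibody binding compounds printed on slides; score combines fluorescence near 667 nm and signal to noise of each spot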

## CCOC(=O)[C@H](CC(C)C)NC(=O)CCC1CC(OC(=O)NCc2ccc3c(c2)OCO3)CC2(CCCC(COC(=O)NCCCN3CCCC3=O)O2)O1 (stereo not given in full)
[1]
  composite z-score: -0.303
[2]
  composite z-score: 0.322
[3]
  composite z-score: -0.087
[4]
  composite z-score: 0.706
[5]
  composite z-score: 0.99
[6]
  composite z-score: 0.817
[7]
  composite z-score: 0.984
[8]
  z-score: 0.584 (inactive)
[9]
  composite z-score: 0.465
[10]
  composite z-score: -0.0645
[11]
  composite z-score: 1.49
[12]
  z-score: -0.0618 (inactive)
[13]
  z-score: 0.162 (inactive)
[14]
  z-score: -0.474 (inactive)
[15]
  composite z-score: 1.94
[16]
  z-score: 0.485 (inactive)
[17]
  composite z-score: -0.166
[18]
  composite z-score: 1.36
[19]
  composite z-score: 1.04
[20]
  composite z-score: -0.0271

## CCN1C(=O)[C@H]2[C@H]3[C@H](O)[C@H](O)CC(=NOCC(C)C)[C@@H]3CC[C@H]2C1=O
[1]
  composite z-score: -0.596
[2]
  composite z-score: 0.217
[3]
  composite z-score: -0.142
[4]
  composite z-score: 0.361
[5]
  composite z-score: 1.23
[6]
  composite z-score: 0.42
[7]
  composite z-score: 0.336
[8]
  z-score: 0.0163 (inactive)
[9]
  composite z-score: 0.124
[10]
  composite z-score: 0.465
[11]
  composite z-score: 1.55
[12]
  z-score: -0.132 (inactive)
[13]
  z-score: -0.666 (inactive)
[14]
  z-score: -0.242 (inactive)
[15]
  composite z-score: 2.08
[16]
  z-score: -0.637 (inactive)
[17]
  composite z-score: -0.0898
[18]
  composite z-score: 1.11
[19]
  composite z-score: 1.12
[20]
  composite z-score: 0.051

## C[C@@H](ON=C1[C@H]2CCn3c(=O)n(-c4ccccc4)c(=O)n3[C@H]2[C@H](O)[C@@H]2O[C@H]12)c1cn([C@@H]2COC[C@H]2O)nn1
[1]
  composite z-score: -0.648
[2]
  composite z-score: 0.653
[3]
  composite z-score: -0.0529
[4]
  composite z-score: 0.35
[5]
  composite z-score: 0.213
[6]
  composite z-score: 0.406
[7]
  composite z-score: 0.261
[8]
  z-score: 1.15 (inactive)
[9]
  composite z-score: 0.236
[10]
  composite z-score: 0.0274
[11]
  composite z-score: 0.556
[12]
  z-score: -0.638 (inactive)
[13]
  z-score: 0.636 (inactive)
[14]
  z-score: 0.0921 (inactive)
[15]
  composite z-score: -0.219
[16]
  z-score: 0.389 (inactive)
[17]
  composite z-score: -0.152
[18]
  composite z-score: 0.57
[19]
  composite z-score: 0.72
[20]
  composite z-score: -0.0788

## CC(CCN1CCCc2nc(C)c(C)cc21)=NO[C@@H](C)c1cc(-c2c(C)cc(C)cc2C)no1
[1]
  composite z-score: -0.34
[2]
  composite z-score: -0.685
[3]
  composite z-score: -0.0069
[4]
  composite z-score: 0.338
[5]
  composite z-score: 0.121
[6]
  composite z-score: 0.732
[7]
  composite z-score: 0.8
[8]
  z-score: -0.682 (inactive)
[9]
  composite z-score: 0.0731
[10]
  composite z-score: -0.166
[11]
  composite z-score: 0.684
[12]
  z-score: 0.0024 (inactive)
[13]
  z-score: -2.18 (inactive)
[14]
  z-score: -0.381 (inactive)
[15]
  composite z-score: 1.33
[16]
  z-score: 1.74 (inactive)
[17]
  composite z-score: -0.0512
[18]
  composite z-score: 0.308
[19]
  composite z-score: 0.635
[20]
  composite z-score: -0.0873

## CO[C@H]1COC(=O)CC=C[C@H](C)COC(=O)[C@@H](C)NC(=O)CC=C[C@@H]1C
[1]
  composite z-score: -0.512
[2]
  composite z-score: 1.94
[3]
  composite z-score: -0.0996
[4]
  composite z-score: 0.231
[5]
  composite z-score: -0.0457
[6]
  composite z-score: -0.79
[7]
  composite z-score: 0.219
[8]
  z-score: 0.464 (inactive)
[9]
  composite z-score: -0.214
[10]
  composite z-score: 0.0794
[11]
  composite z-score: 1.53
[12]
  z-score: -0.78 (inactive)
[13]
  z-score: -0.809 (inactive)
[14]
  z-score: -1.18 (inactive)
[15]
  composite z-score: -1.13
[16]
  z-score: 0.0007 (inactive)
[17]
  composite z-score: -0.289
[18]
  composite z-score: 1.88
[19]
  composite z-score: -0.222
[20]
  composite z-score: -0.0606

## CCOC(=O)NN=C1C[C@@H](O)[C@@H](O)[C@@H]2[C@@H]3C(=O)N(C(C)(C)C)C(=O)[C@@H]3CC[C@H]12
[1]
  composite z-score: -0.306
[2]
  composite z-score: 0.367
[3]
  composite z-score: -0.163
[4]
  composite z-score: 0.255
[5]
  composite z-score: 0.444
[6]
  composite z-score: -0.135
[7]
  composite z-score: 0.603
[8]
  z-score: -0.848 (inactive)
[9]
  composite z-score: 0.497
[10]
  composite z-score: 0.0401
[11]
  composite z-score: -0.247
[12]
  z-score: 0.438 (inactive)
[13]
  z-score: 0.277 (inactive)
[14]
  z-score: -0.397 (inactive)
[15]
  composite z-score: -0.3
[16]
  z-score: 0.443 (inactive)
[17]
  composite z-score: -0.101
[18]
  composite z-score: 0.708
[19]
  composite z-score: 0.235
[20]
  composite z-score: 0.039

## CCCCC#C[C@@H]1C=C[C@H](Oc2cc(OC)c(OC)c(OC)c2)[C@@H](COC(=O)OCC)O1
[1]
  composite z-score: -0.682
[2]
  composite z-score: -0.0561
[3]
  composite z-score: -0.116
[4]
  composite z-score: -0.0152
[5]
  composite z-score: -0.526
[6]
  composite z-score: -0.158
[7]
  composite z-score: -0.365
[8]
  z-score: -0.214 (inactive)
[9]
  composite z-score: -0.311
[10]
  composite z-score: 0.141
[11]
  composite z-score: 0.314
[12]
  z-score: 0.635 (inactive)
[13]
  z-score: -2.19 (inactive)
[14]
  z-score: 0.398 (inactive)
[15]
  composite z-score: -0.16
[16]
  z-score: 0.934 (inactive)
[17]
  composite z-score: -0.209
[18]
  composite z-score: 0.229
[19]
  composite z-score: -0.208
[20]
  composite z-score: -0.162

## CCOC(=O)C1=NO[C@@]2(C=C(Br)C3(OCCCO3)[C@H]3O[C@H]32)C1
[1]
  composite z-score: 0.224
[2]
  composite z-score: 0.0735
[3]
  composite z-score: -0.116
[4]
  composite z-score: 1.05
[5]
  composite z-score: 0.282
[6]
  composite z-score: -0.467
[7]
  composite z-score: 0.646
[8]
  z-score: 0.0274 (inactive)
[9]
  composite z-score: 0.248
[10]
  composite z-score: 0.0972
[11]
  composite z-score: -0.481
[12]
  z-score: 0.74 (inactive)
[13]
  z-score: 0.664 (inactive)
[14]
  z-score: -0.291 (inactive)
[15]
  composite z-score: 0.0603
[16]
  z-score: 0.292 (inactive)
[17]
  composite z-score: 0.105
[18]
  composite z-score: 1.42
[19]
  composite z-score: 0.91
[20]
  composite z-score: -0.004

## O=C1C=C[C@@H](O)[C@@H]2[C@@H]3C(=O)N(C[C@@H]4CCCO4)C(=O)[C@@H]3CC[C@@H]12
[1]
  composite z-score: -0.518
[2]
  composite z-score: 0.0078
[3]
  composite z-score: -0.103
[4]
  composite z-score: 0.458
[5]
  composite z-score: 0.141
[6]
  composite z-score: -0.0326
[7]
  composite z-score: 0.691
[8]
  z-score: -0.241 (inactive)
[9]
  composite z-score: 0.041
[10]
  composite z-score: -0.136
[11]
  composite z-score: -0.168
[12]
  z-score: 0.026 (inactive)
[13]
  z-score: -0.479 (inactive)
[14]
  z-score: 0.818 (inactive)
[15]
  composite z-score: 0.276
[16]
  z-score: 0.656 (inactive)
[17]
  composite z-score: -0.139
[18]
  composite z-score: 0.54
[19]
  composite z-score: 0.541
[20]
  composite z-score: -0.0208

## CC(C)(C)N1C(=O)[C@H]2[C@H]3[C@H](O)[C@H](O)CC(=O)[C@@H]3CC[C@H]2C1=O
[1]
  composite z-score: 1.64
[2]
  composite z-score: 0.0227
[3]
  composite z-score: -0.156
[4]
  composite z-score: 0.673
[5]
  composite z-score: 0.259
[6]
  composite z-score: -0.404
[7]
  composite z-score: 0.304
[8]
  z-score: -0.255 (inactive)
[9]
  composite z-score: 0.723
[10]
  composite z-score: -0.0645
[11]
  composite z-score: 0.33
[12]
  z-score: -0.128 (inactive)
[13]
  z-score: -0.509 (inactive)
[14]
  z-score: -0.0675 (inactive)
[15]
  composite z-score: -0.26
[16]
  z-score: -0.561 (inactive)
[17]
  composite z-score: -0.204
[18]
  composite z-score: 0.562
[19]
  composite z-score: 0.373
[20]
  composite z-score: -0.147
